Results from PubChem BioAssay (NCATS).
Where “and” joins values, the source holds several entries; their conditions need not be identical. Equal values may be shown once. Records with an inconclusive call do not appear. Calls of active or inactive are those of the source. Unless noted, calls come from the whole dose curve; as a rule, active = well fitted curve in the direction sought with a large enough effect; inconclusive = small, poorly fitted or top-dose-only effect, or another doubt; inactive = no such curve, though single readings can be large; an effect the other way counts as inactive or inconclusive.

Assays:
[1] = qHTS Assay for Identification of Small Molecule Agonists for Thrombopoietin (TPO) Signaling Pathway (AID 917); note: % is set by controls: 0 for no effect and ±100 for the full control effect
In short: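 We measured Glycoprotein IIb promoter–luciferase output in IL-3-starved Ba/F3 murine cells expressing the human TPO receptor after 24 hrs at 37 C with compounds and 26 pM TPO.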

[2] = biological target: Muscarinic acetylcholine receptor M1 (Rattus norvegicus) (UniProt P08482); experiment: qHTS Assay for Antagonists of Acetylcholine Muscarinic M1 Receptor: Kinetic Measurement of Intracellular Calcium Response (AID 943); note: nearly all actives have a fitted effect of over 75% in size; note: potency is the fitted concentration of half-maximal effect
Chain of Muscarinic acetylcholine receptor M1 (Rattus norvegicus) (P08482 whole entry, looked up): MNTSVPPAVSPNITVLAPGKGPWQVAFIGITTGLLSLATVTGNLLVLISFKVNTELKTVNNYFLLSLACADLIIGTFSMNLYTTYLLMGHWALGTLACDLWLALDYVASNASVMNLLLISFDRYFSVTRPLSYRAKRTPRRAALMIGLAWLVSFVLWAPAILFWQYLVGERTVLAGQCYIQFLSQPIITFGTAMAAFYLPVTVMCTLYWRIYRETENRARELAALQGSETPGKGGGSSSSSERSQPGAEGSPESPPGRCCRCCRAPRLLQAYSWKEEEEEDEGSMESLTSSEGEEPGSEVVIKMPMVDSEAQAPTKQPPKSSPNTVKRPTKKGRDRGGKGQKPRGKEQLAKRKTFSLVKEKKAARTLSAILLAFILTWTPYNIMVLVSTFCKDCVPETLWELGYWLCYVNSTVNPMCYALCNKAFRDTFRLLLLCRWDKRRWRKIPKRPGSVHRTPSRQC
In short: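 CHO cells expressing rat M1 receptor, Fluo-4 loaded, preincubated 10 min with compound, then stimulated with EC80 carbachol (100 nM final). Kinetic calcium fluorescence over 4 min; response taken as peak over basal signal.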

[3] = biological target: Muscarinic acetylcholine receptor M1 (Rattus norvegicus) (UniProt P08482); experiment: qHTS Assay for Antagonists of Acetylcholine Muscarinic M1 Receptor: Measurement of IP-One Response (AID 944); note: nearly all actives have a fitted effect of over 75% in size; note: potency is the fitted concentration of half-maximal effect
In short: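 CHO cells stably expressing rat M1, pretreated 10 min with compound, then stimulated 30 min with carbachol at EC80 (200 nM) in LiCl-containing buffer pH 7.4; IP1 accumulation read by HTRF competition (665/620 nm).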

[4] = biological target: Pyruvate kinase (Leishmania mexicana) (UniProt Q27686); experiment: qHTS Validation Assay for Inhibitors of Leishmania Mexicana Pyruvate Kinase (AID 945);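 note: 0% = DMSO only neutral control wells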
Chain of Pyruvate kinase (Leishmania mexicana) (Q27686 2-499 E452W): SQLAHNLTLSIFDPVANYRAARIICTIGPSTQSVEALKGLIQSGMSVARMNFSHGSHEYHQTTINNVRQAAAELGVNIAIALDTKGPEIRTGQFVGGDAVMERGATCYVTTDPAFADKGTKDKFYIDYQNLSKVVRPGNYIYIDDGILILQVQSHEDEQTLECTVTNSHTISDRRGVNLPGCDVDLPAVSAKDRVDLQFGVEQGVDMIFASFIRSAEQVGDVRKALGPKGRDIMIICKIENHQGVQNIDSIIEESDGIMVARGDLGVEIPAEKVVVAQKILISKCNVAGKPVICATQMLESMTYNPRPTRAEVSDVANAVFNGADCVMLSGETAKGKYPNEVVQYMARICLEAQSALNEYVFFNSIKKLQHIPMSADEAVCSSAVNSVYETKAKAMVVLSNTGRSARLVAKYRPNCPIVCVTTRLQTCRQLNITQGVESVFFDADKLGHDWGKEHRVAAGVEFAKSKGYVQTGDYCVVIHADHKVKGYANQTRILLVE
In short: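 Eight-point qHTS titrations in triplicate, data normalized to DMSO neutral control. Reaction: 0.2 nM LmPYK E451W mutant, 0.5 mM PEP, 0.1 mM ADP, 7 mM MgCl2, pH 7.2, one hour at room temperature; luminescent ATP detection.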

[5] = biological target: Pyruvate kinase PKM (Homo sapiens) (UniProt P14618); experiment: qHTS Assay for Activators of Human Muscle Pyruvate Kinase (AID 954; active = well fitted curve in the direction sought with a large enough effect, not every such curve was filed as active;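 note: 0% = uninhibited enzyme and -100% = no enzyme or full thiadiazolimine inhibition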)
Chain of Pyruvate kinase PKM (Homo sapiens) (P14618 whole entry, looked up): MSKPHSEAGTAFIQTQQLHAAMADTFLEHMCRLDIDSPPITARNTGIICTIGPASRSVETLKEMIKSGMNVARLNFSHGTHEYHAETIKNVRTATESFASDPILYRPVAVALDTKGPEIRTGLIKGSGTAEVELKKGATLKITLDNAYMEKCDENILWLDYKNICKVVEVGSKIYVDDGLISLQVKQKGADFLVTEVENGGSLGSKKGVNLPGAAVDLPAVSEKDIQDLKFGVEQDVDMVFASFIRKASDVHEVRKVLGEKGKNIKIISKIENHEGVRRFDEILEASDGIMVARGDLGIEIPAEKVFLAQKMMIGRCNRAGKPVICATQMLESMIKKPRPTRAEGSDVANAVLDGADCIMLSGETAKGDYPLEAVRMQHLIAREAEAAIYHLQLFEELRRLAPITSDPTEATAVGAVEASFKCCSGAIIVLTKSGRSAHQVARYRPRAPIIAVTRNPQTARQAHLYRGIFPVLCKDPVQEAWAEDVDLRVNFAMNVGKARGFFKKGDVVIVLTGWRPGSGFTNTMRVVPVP
In short: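 Purified human PKM2 (0.1 nM) with 0.5 mM PEP (Km) and 0.1 mM ADP in 50 mM imidazole pH 7.2, KCl, MgCl2, 1 h at room temperature; ATP formed read by coupled luciferase luminescence. Normalized to no-enzyme/110 uM thiadiazolimine inhibition; 0.3 nM enzyme column for activation.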

[6] = Confirmation and Secondary Assay for Modulators of Hemoglobin Beta Chain Splicing at IVS2 705 locus (AID 930);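 note: HeLa cells stably expressing the EGFP-705 splicing reporter; GFP fluorescence per well restored by corrected splicing of the IVS2-705 intron in EGFP; series mostly up to about 46 µM; % of control where 0% means no effect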
In short: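 HeLa cells stably carrying EGFP interrupted by mutant beta-globin intron 2 (IVS2-705) treated 2 days at 37C with compound; 500 nM antisense PNA as control. Correct splicing read as total peak GFP intensity per well by laser-scanning cytometry.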

[7] = Cell Viability - LYMP2-001 (AID 921);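 note: series mostly up to about 92 µM; 0% = DMSO only and full inhibition = tetraoctylammonium bromide control wells; nearly all actives have a fitted effect of over 70% in size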
In short: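 qHTS, 1536-well; lymphoblastoid cells, 24 hr compound, 37 C; ATP by CellTiter-Glo, 30 min RT; luminescence; Hill-fit AC50.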

[8] = MultiTox-Fluor Cytotoxicity Assay - LYMP1-001 - Dead Cells (AID 946);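 note: 0% = DMSO and 100% = tetraoctylammonium bromide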
In short: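 LYMP1-001 lymphoblastoid cells (2500/well) treated 16 h at 37 C. Dead-cell protease cleavage of bis-AAF-R110 read at Ex/Em 485/520. Normalized to DMSO and 15 uM tetraoctylammonium bromide; AC50 from Hill fits.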

[9] = MultiTox-Fluor Cytotoxicity Assay - LYMP1-001 - Live Cells (AID 947);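 note: 0% = DMSO only and full inhibition = tetraoctylammonium bromide control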
[10] = Cell Viability - LYMP1-002 - Assay at 16 hr (AID 948);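 note: 0% = DMSO alone and full effect = 92 µM tetraoctylammonium bromide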
In short: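 Acute cytotoxicity is scored as a concentration-dependent fall in intracellular ATP in a human lymphoblastoid line (LYMP1-002) after 16 hr compound exposure at 37 C, measured by luciferase luminescence.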

[11] = MultiTox-Fluor Cytotoxicity Assay - LYMP1-002 - Live Cells (AID 955); note: % is set by controls: 0 for no effect and ±100 for the full control effect
In short: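 Human lymphoblastoid LYMP1-002 cells, 2500/well, treated 16 h at 37 C in complete medium. Live-cell protease activity via GF-AFC fluorescence (Ex/Em 405/510) after 60 min reagent incubation; AC50 from Hill fits.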

[12] = MultiTox-Fluor Cytotoxicity Assay - LYMP1-002 - Dead Cells (AID 960);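 note: 0% = DMSO and 100% = tetraoctylammonium bromide; nearly all actives have a fitted effect of over 60% in size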
In short: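 Human lymphoblastoid LYMP1-002 cells, 2500/well, treated 16 h at 37 C; dead-cell protease cleavage of bis-AAF-R110 read by fluorescence (485/520); normalized to DMSO and 15 uM tetraoctylammonium bromide; AC50 from Hill fit.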

[13] = MultiTox-Fluor Cytotoxicity Assay - LYMP1-003 - Dead Cells (AID 961);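 note: 0% = DMSO and 100% = tetraoctylammonium bromide; nearly all actives have a fitted effect of over 70% in size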
In short: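 LYMP1-003 human lymphoblastoid cells (2500/well) exposed to compound 16 h at 37 C in complete medium; dead-cell protease read with bis-AAF-R110 fluorescence (Ex/Em 485/520) after 60 min at room temperature. Normalized to DMSO and 15 uM tetraoctylammonium bromide; AC50 from Hill fit.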

[14] = MultiTox-Fluor Cytotoxicity Assay - LYMP1-003 - Live Cells (AID 962);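 note: 0% = DMSO only and full loss = 92 µM tetraoctylammonium bromide; cytotoxic hits lower the live-cell protease signal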
In short: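 LYMP1-003 lymphoblastoid cells, 2500/well in complete medium, treated 16 h at 37 C; live-cell protease cleavage of GF-AFC read by fluorescence (Ex/Em 405/510) after 60 min reagent; AC50 from Hill fits of concentration-response.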

[15] = Cell Viability - LYMP1-003 - Assay at 24 hr (AID 963);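 note: plate controls were DMSO only for no effect and tetraoctylammonium bromide positive control for full effect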
In short: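 Human lymphoblastoid LYMP1-003 cells, 2500/well, treated 24 h at 37 C in complete medium. Viability read as intracellular ATP by CellTiter-Glo luminescence after 30 min at room temperature; AC50 from Hill-equation fits of qHTS concentration-response.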

[16] = Cell Viability - LYMP1-003 - Assay at 40 hr (AID 964); note: series mostly up to about 92 µM; % is set by controls: 0 for no effect and ±100 for the full control effect; nearly all actives have a fitted effect of over 60% in size
In short: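 LYMP1-003 human lymphoblastoid cells, 2500/well, preincubated 5 h at 37 C, then treated with compound for 40 h at 37 C. Intracellular ATP read by CellTiter-Glo luminescence after 30 min at room temperature; AC50 from Hill-equation fits.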

[17] = qHTS Assay for Identification of Small Molecule Antagonists for Thrombopoietin (TPO) Signaling Pathway (AID 918); conditions: TPO-dependent cell signaling reporter, antagonist mode; note: potency is the fitted concentration of half-maximal effect; nearly all actives have a fitted effect of over 60% in size
In short: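 Murine Ba/F3 cells expressing human TPO receptor and a Glycoprotein IIb promoter-luciferase reporter, IL-3-starved overnight, treated with compound plus TPO at EC50 (26 pM final). After 24 h at 37 C, luminescence read to detect inhibitors.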

[18] = qHTS Assay for Identification of Small Molecule Agonists for Hypoxia Response Element Signaling Pathway (AID 914; active = well fitted activation curve with a large enough effect in the signal ratio, with a control signal flat, not every such curve was filed as active; the % refers to the signal ratio; note: % of control where 0% means no effect); conditions: ME-180 (cervical carcinoma) HRE-bla reporter, beta-lactamase ratio, CoCl2, 17 h; stronger effect = higher value
In short: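 HRE-bla ME-180 cells with beta-lactamase reporter under hypoxia response element, compounds with EC50 CoCl2 for 17 hours at 37 C. CCF4 substrate, 460nm/530nm emission ratio gave %Activity; AC50 from titration series.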

O=C(O)CN(CCOCCOCCN(CC(=O)O)CC(=O)O)CC(=O)O
inactive: outcome [1] | Potency [2] | Potency [3] | Potency [4] | outcome [5]

CC(C)NNC(=O)c1ccncc1
inactive: outcome [1] | outcome [6] | outcome [5]

CN=C(NC#N)NCCSCc1nc[nH]c1C
inactive: outcome [1] | outcome [7] | outcome [6] | Potency [3] | Potency [4] | outcome [8] | outcome [9] | outcome [10] | outcome [5] | outcome [11] | Potency [12] | Potency [13] | outcome [14] | outcome [15] | Potency [16]

COCC(=O)O[C@]1(CCN(C)CCCc2nc3ccccc3[nH]2)CCc2cc(F)ccc2[C@@H]1C(C)C
active: Potency [17] 12.6 µM
inactive: outcome [5]

CCn1nc(C(=O)O)c(=O)c2cc3c(cc21)OCO3
inactive: outcome [1] | outcome [6] | outcome [5]

CCN(CC)CCNC(=O)c1ccc(NC(C)=O)cc1
inactive: outcome [1] | outcome [6] | Potency [2] | Potency [4] | outcome [5]

CCCCNc1ccc(C(=O)OCCN(C)C)cc1
inactive: outcome [1] | outcome [6] | Potency [4] | outcome [5]

CCCN(CCC)CCc1cccc2c1CC(=O)N2
active: Potency [2] 17.8 µM
inactive: outcome [1] | outcome [6] | Potency [4] | outcome [5]

OCCN1CCN(CCCN2c3ccccc3C=Cc3ccccc32)CC1
active: Potency [2] 3.16 µM and 3.55 µM | Potency [3] 3.55 µM and 4.47 µM
inactive: outcome [1] | Potency [4] | outcome [5]

CSc1ccc(C(=O)c2[nH]c(=O)[nH]c2C)cc1
inactive: outcome [1] | Potency [4] | outcome [5]

CNCCCN1c2ccccc2CCc2ccccc21
inactive: outcome [6] | outcome [5]
active: Potency [17] 12.6 µM

O=C(O)CP(=O)(O)O
inactive: activation [18] 5.52% and -2.23% | outcome [1] | Potency [2] | Potency [3] | Potency [4] | outcome [5]
